Reference: PubChem BioAssay (NCATS)
Several values for one entry are separate records, joined by “and”; a condition that tells them apart may be missing. Identical values can stand only once. Inconclusive results are not listed. Activity calls are given as the source filed them. Unless noted, calls come from the whole dose curve; as a rule, active = well fitted curve in the direction sought with a large enough effect; inconclusive = small, poorly fitted or top-dose-only effect, or another doubt; inactive = no such curve, though single readings can be large; an effect the other way counts as inactive or inconclusive.

Experiments:
[1] = test system: Zika virus NS2B-NS3 protease (linked construct); test: Primary screen NINDS Rhodamine qHTS for Zika virus inhibitors (AID 1347160); settings: purified NS2B-NS3 protease, Rhodamine110 substrate fluorescence; series mostly up to 57.1 µM; note: nearly all actives have a fitted effect of over 55% in size
Procedure, shortened: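 Kinetic fluorescence (Ex 480 nm, Em 540 nm) over 15 min with 1.5 microM Rhodamine110 peptide and 25 nM linked protease.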

[2] = biological target: Calcium and integrin-binding protein 1 (Homo sapiens) (UniProt Q99828); test: Primary qHTS for Identification of Calcium Integrin Binding Protein 1 (CIB1) Competitor (AID 1508620); settings: CIB1-GST / FITC-alphaIIb peptide fluorescence polarization; series mostly up to 114 µM;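 note: GST tagged CIB1 binding a fluorescein labelled alphaIIb integrin peptide tracer; top concentration of the series differs between compounds; % is set by controls: 0 for no effect and ±100 for the full control effect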
Procedure, shortened: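 Fluorescence polarization competition: GST-tagged CIB1 (1 uM final) preincubated with compound 15 min at room temperature, then FITC-labelled alphaIIb peptide (100 nM final) added. After 15 min at room temperature, polarization read at Ex 480/Em 540.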

[3] = Primary qHTS for inhibitors of nuclear receptor binding SET domain protein 2 (NSD2) in an isogenic RCH-ACV NSD2 p.E1099K mutant (9B) (AID 1645876); settings: RCH-ACV NSD2 E1099K (9B) viability, CellTiter-Glo, 72 h; series mostly up to 44.9 µM; note: nearly all actives have a fitted effect of over 70% in size; note: potency is the fitted concentration of half-maximal effect
[4] = Primary qHTS for inhibitors of nuclear receptor binding SET domain protein 2 (NSD2) in an RCH-ACV wild type WT cells (2C) (AID 1645877); settings: RCH-ACV (leukaemia line) NSD2 WT (2C) viability, CellTiter-Glo, 72 h; series mostly up to 44.9 µM; note: nearly all actives have a fitted effect of over 70% in size; note: potency is the fitted concentration of half-maximal effect
[5] = biological target: Glutathione peroxidase 1 (Homo sapiens) (UniProt P07203); test: Primary qHTS Assay for Inhibitors of Recombinant Selenoprotein Glutathione Peroxidase 1 (GPX1) (AID 1845191); settings: recombinant GPX1, GR-coupled NADPH fluorescence, 15 min; series mostly up to 48.8 µM; note: nearly all actives have a fitted effect of over 65% in size
Procedure, shortened: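 GR-coupled assay: compounds preincubated 30 min at room temperature with GPX1, then reaction started with CHP; final 10 nM GPX1, 1 mM GSH, 0.5 mM CHP, 0.5 mM NADPH, 100 nM GR, 0.01% BSA, pH 7.5 Tris buffer. NADPH fluorescence (340/450 nm) read at 0 and 15 min.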

[6] = biological target: Phospholipid hydroperoxide glutathione peroxidase GPX4 (Homo sapiens) (UniProt P36969); test: Primary qHTS Assay for Inhibitors of Recombinant Selenoprotein Glutathione Peroxidase 4 (GPX4) (AID 1845192); settings: recombinant GPX4, GR-coupled NADPH fluorescence, 15 min; series mostly up to 50 µM; note: nearly all actives have a fitted effect of over 65% in size
Procedure, shortened: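 GR-coupled assay: recombinant GPX4 preincubated 30 min with compound at room temperature; final 200 nM GPX4, 1 mM GSH, 0.5 mM cumene hydroperoxide, 0.5 mM NADPH, 100 nM GR, 0.01% BSA, pH 7.5 Tris. NADPH fluorescence (340/450 nm) read at 0 and 15 min.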

[7] = biological target: Luciferin 4-monooxygenase (Photinus pyralis) (UniProt P08659); test: Primary firefly luciferase (FLuc) qHTS assay for identification of artifact compounds. (AID 1845220); settings: purified firefly luciferase, luminescence, 5 min; series mostly up to 54.1 µM; note: nearly all actives have a fitted effect of over 60% in size
Procedure, shortened: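 Enzymatic FLuc inhibition assay: compounds pre-exposed to luciferin/ATP (10 uM each) for 15 min, then purified P. pyralis enzyme at 10 nM added. Read-out: luminescence at 5 min.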

[8] = Primary fluorescence-based thiol-reactive (MSTI) qHTS assay for identification of artifact compounds. (AID 1845221); settings: MSTI thiol-reactivity probe, 1 h; series mostly up to 53.8 µM;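 note: thiol-reactive compounds lower the probe fluorescence signal; nearly all actives have a fitted effect of over 65% in size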
Procedure, shortened: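 A multi-concentration qHTS design tested compounds against 4 uM MSTI, pH 7.4 phosphate-buffered saline. Plates were protected from light for 1 h at room temperature before imaging fluorescence.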

[9] = test system: Nanoluciferase (engineered Oplophorus gracilirostris luciferase); test: Primary Nanoluciferase (NLuc) qHTS assay for identification of artifact compounds. (AID 1845222); settings: NLuc-conditioned medium, Nano-Glo luminescence, 5 min; series mostly up to 54.1 µM;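 note: NLuc secreted into diluted conditioned medium of S16 cells; 0% = DMSO and -100% = no enzyme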
Procedure, shortened: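 S16 cell supernatant NLuc, 1:55; cpds qHTS; 15 min RT dark; Nano-Glo substrate 1:100, 5 min; luminescence; Hill fit of % inhibition.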

[10] = Primary redox qHTS assay for identification of artifact compounds. (AID 1845223); settings: Amplex Red/HRP redox cycling with DTT, fluorescence; series mostly up to 53.8 µM;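 note: 0% = DMSO and 100% = reference compound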
Procedure, shortened: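 Amplex Red (25 uM) and HRP (250 mU/mL) in HBSS, with compounds for 15 min, then 250 uM DTT for 30 min, room temperature, dark. Fluorescence 525/598 nm read; normalized to DMSO and 10 uM DA3003; Hill fit.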

[11] = qHTS drug screen for cell cycle checkpoint inhibitors in PARPi-resistant BRCA-mutant ovarian cancer cell lines. (AID 1963452; calls by dose curve); settings: PEO1/OlaR viability, CellTiter-Glo luminescence, 96 h, stronger effect = lower value
Procedure, shortened: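 PEO1, PEO4 and PEO1/OlaR ovarian cancer cells, 600 per well, exposed 96 h at 37C to a dilution series. Viability read by CellTiter-Glo luminescence, normalized to DMSO and empty wells; activity summarized as Z-AUC.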

C33A = test: Primary qHTS to identify gynecologic anti-cancer compounds using libraries of approved drugs and bioactive compounds (AID 1345084); settings: Gynecologic cancer cell panel viability, ATPlite luminescence, 48 h; series mostly up to 57.5 µM; note: % is set by controls: 0 for no effect and ±100 for the full control effect; nearly all actives have a fitted effect of over 55% in size
Procedure, shortened: (§1)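 ATP-based viability (ATPlite), 1,000 cells/well, 16 h pre-incubation, 48 h compound at 37 C, 5% CO2, 15 min RT before read.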

CASKI = test: as above; settings: Gynecologic cancer cell panel viability, ATPlite luminescence, 48 h; series mostly up to 57.5 µM
Procedure, shortened: as §1

Es-2 = test: as above; settings: Gynecologic cancer cell panel viability, ATPlite luminescence, 48 h; series mostly up to 57.5 µM
Procedure, shortened: as §1

HeLa = test: as above; settings: Gynecologic cancer cell panel viability, ATPlite luminescence, 48 h; series mostly up to 57.5 µM
Procedure, shortened: as §1

Hek293T = test: as above; settings: Gynecologic cancer cell panel viability, ATPlite luminescence, 48 h, control line for the selectivity index; series mostly up to 57.5 µM
Procedure, shortened: as §1

JEG-3 = test: as above; settings: Gynecologic cancer cell panel viability, ATPlite luminescence, 48 h; series mostly up to 57.5 µM
Procedure, shortened: as §1

OV90 = test: as above; settings: Gynecologic cancer cell panel viability, ATPlite luminescence, 48 h; series mostly up to 57.5 µM
Procedure, shortened: as §1

Tov-21-G = test: as above; settings: Gynecologic cancer cell panel viability, ATPlite luminescence, 48 h; series mostly up to 57.5 µM
Procedure, shortened: as §1

Tov112D = test: as above; settings: Gynecologic cancer cell panel viability, ATPlite luminescence, 48 h; series mostly up to 57.5 µM
Procedure, shortened: as §1

[12] = measured here: PEO1 parental Z-AUC

Sequence of Glutathione peroxidase 1 (Homo sapiens) (P07203 whole entry, looked up): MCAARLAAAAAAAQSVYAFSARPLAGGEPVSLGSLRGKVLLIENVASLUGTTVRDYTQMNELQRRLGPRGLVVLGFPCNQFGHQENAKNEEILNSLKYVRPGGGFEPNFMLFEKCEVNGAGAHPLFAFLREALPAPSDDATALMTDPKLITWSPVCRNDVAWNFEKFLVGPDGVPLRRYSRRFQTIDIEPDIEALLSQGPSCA
Sequence of Calcium and integrin-binding protein 1 (Homo sapiens) (Q99828 whole entry, looked up): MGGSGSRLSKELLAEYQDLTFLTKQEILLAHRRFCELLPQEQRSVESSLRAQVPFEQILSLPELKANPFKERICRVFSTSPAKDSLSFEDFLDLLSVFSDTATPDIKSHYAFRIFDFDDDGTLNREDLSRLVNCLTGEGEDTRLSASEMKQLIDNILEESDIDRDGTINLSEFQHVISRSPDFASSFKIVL
Sequence of Phospholipid hydroperoxide glutathione peroxidase GPX4 (Homo sapiens) (P36969 whole entry, looked up): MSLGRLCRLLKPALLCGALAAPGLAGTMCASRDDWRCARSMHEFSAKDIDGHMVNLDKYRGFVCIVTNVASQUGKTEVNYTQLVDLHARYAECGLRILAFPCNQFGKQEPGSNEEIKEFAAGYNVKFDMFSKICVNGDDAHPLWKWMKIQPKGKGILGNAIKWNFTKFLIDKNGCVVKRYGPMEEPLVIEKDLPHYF

N#C[C@@H]1C[C@@H]2C[C@@H]2N1C(=O)[C@@H](N)C12CC3CC(CC(O)(C3)C1)C2
0.593: Z-AUC [11, 12]
inactive: Potency [1] | outcome [2] | Potency [3] | Potency [4] | Potency [5] | Potency [6] | Potency [7] | Potency [8] | Potency [9] | Potency [10] | Z-AUC [11] -0.557 | Potency (C33A) | Potency (CASKI) | Potency (Es-2) | Potency (HeLa) | Potency (Hek293T) | Potency (JEG-3) | Potency (OV90) | Potency (Tov-21-G) | Potency (Tov112D)
-0.565: Z-AUC ([11]; measured here: PEO4 Z-AUC)

CCCCC(=O)N(Cc1ccc(-c2ccccc2-c2nn[nH]n2)cc1)C(C(=O)O)C(C)C (centres undefined)
inactive: Potency [1] | Potency [3] | Potency [4] | Potency [6] | Potency [7] | Potency [8] | Potency [10] | Potency (C33A) | Potency (CASKI) | Potency (Es-2) | Potency (HeLa) | Potency (Hek293T) | Potency (JEG-3) | Potency (OV90) | Potency (Tov-21-G) | Potency (Tov112D)

CCN(CC)Cc1cccc(/C=C/c2nc3ccc(F)cc3c(=O)n2-c2ccccc2Cl)n1
active: Potency [3] 14.5 µM | Potency [4] 12.9 µM
inactive: Potency [1] | outcome [2] | Potency [5] | Potency [6] | Potency [7] | Potency [8] | Potency [9] | Potency [10] | Potency (C33A) | Potency (CASKI) | Potency (Es-2) | Potency (HeLa) | Potency (Hek293T) | Potency (JEG-3)

COc1cc(N2CCN(C(C)=O)CC2)ccc1Nc1ncc(Cl)c(Nc2ccc(N3CCN(C(C)=O)CC3)cc2OC)n1
inactive: Potency [1] | outcome [2] | Potency [5] | Potency [6] | Potency [7] | Potency [9] | Potency [10] | Z-AUC [11] 0.859 | Potency (C33A) | Potency (Es-2) | Potency (JEG-3)
0.393: Z-AUC [11, 12]
active: Potency [3] 8.17 µM and 16.6 µM | Potency [4] 6.49 µM and 13.2 µM
0.132: Z-AUC ([11]; measured here: PEO4 Z-AUC)

Nc1nc(NCC2CCC(CNS(=O)(=O)c3cccc4ccccc34)CC2)nc2ccccc12 (centres undefined)
active: Potency [3] 4.09 µM | Potency [4] 2.58 µM
inactive: Potency [1] | outcome [2] | Potency [5] | Potency [6] | Potency [7] | Potency [8] | Potency [9] | Potency [10] | Potency (C33A) | Potency (CASKI) | Potency (Es-2) | Potency (HeLa) | Potency (Hek293T) | Potency (JEG-3) | Potency (Tov-21-G)

CN(C)C(=O)c1cc2cnc(Nc3ccc(N4CCNCC4)cn3)nc2n1C1CCCC1
0.126: Z-AUC ([11]; measured here: PEO4 Z-AUC)
active: Potency [3] 4.09 µM | Potency [4] 5.15 µM
inactive: Potency [1] | outcome [2] | Potency [5] | Potency [6] | Potency [7] | Potency [9] | Potency [10] | Z-AUC [11] 0.0269 | Potency (C33A) | Potency (CASKI) | Potency (Es-2) | Potency (HeLa) | Potency (Hek293T) | Potency (JEG-3) | Potency (OV90) | Potency (Tov-21-G) | Potency (Tov112D)
0.759: Z-AUC [11, 12]

COCCNCc1ccc(-c2cc3nccc(Oc4ccc(NC(=S)NC(=O)Cc5ccc(F)cc5)cc4F)c3s2)nc1
-0.316: Z-AUC [11, 12]
0.00247: Z-AUC ([11]; measured here: PEO4 Z-AUC)
inactive: Potency [1] | outcome [2] | Potency [5] | Potency [6] | Potency [7] | Potency [8] | Potency [9] | Potency [10] | Z-AUC [11] 0.225 | Potency (CASKI) | Potency (JEG-3) | Potency (Tov-21-G)
active: Potency [3] 2.9 µM | Potency [4] 3.25 µM and 2.35 µM

CC1(C)SC2C(NC(=O)[C@H](C(=O)O)c3ccsc3)C(=O)N2C1C(=O)O (some centres undefined)
inactive: Potency [1] | outcome [2] | Potency [3] | Potency [4] | Potency [6] | Potency [7] | Potency [8] | Potency [9] | Potency [10] | Potency (C33A) | Potency (CASKI) | Potency (Es-2) | Potency (HeLa) | Potency (Hek293T) | Potency (JEG-3) | Potency (OV90) | Potency (Tov-21-G) | Potency (Tov112D)

C=CC(=O)N1CCN(C(=O)c2cc(-c3cc(Cl)ccc3Cl)c(Cl)cc2OC)CC1
active: Potency [3] 11.5 µM | Potency [4] 8.17 µM
inactive: Potency [1] | outcome [2] | Potency [5] | Potency [6] | Potency [7] | Potency [8] | Potency [9] | Potency [10] | Potency (CASKI) | Potency (JEG-3) | Potency (OV90)
